Data: PubChem BioAssay AID1745853 (National Center for Advancing Translational Sciences (NCATS), 2022)
The campaign covered roughly 25,000 compounds. About 970 (3.9%) were called active. Inconclusive results (about 8%) are left out. The rule behind the calls is not given here. What follows is part of a selection rich in actives, with near analogues and random picks from the rest.

Assays:
Experiment in all cases: Primary Screen for Target Class Profiling of Small Molecule Inhibitors of Methyltransferases
[1] = biological target: Catechol O-methyltransferase (Homo sapiens) (UniProt P21964); details: purified enzyme, MTase-Glo SAH luminescence; activity change, negative = inhibition: at 40 µM, stronger effect = lower value; outcome: 40 uM
Sequence of Catechol O-methyltransferase (Homo sapiens) (P21964 whole entry, looked up): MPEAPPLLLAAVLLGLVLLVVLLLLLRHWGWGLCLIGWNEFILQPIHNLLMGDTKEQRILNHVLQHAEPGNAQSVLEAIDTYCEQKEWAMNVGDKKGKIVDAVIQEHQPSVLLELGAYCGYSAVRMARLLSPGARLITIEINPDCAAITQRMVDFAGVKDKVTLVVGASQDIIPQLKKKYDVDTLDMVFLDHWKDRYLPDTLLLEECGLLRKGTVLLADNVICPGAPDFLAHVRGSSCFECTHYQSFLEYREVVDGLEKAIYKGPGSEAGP
In short: (§1)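 Each enzyme was assayed with SAM and its substrate. SAH formation detected by MTase-Glo luminescence; single-point 40 uM screen[…].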

[2] = biological target: Glycine N-methyltransferase (Homo sapiens) (UniProt Q14749); details: purified enzyme, MTase-Glo SAH luminescence; measured here: GNMT inhibition; at 40 µM; stronger effect = lower value
Sequence of Glycine N-methyltransferase (Homo sapiens) (Q14749 whole entry, looked up): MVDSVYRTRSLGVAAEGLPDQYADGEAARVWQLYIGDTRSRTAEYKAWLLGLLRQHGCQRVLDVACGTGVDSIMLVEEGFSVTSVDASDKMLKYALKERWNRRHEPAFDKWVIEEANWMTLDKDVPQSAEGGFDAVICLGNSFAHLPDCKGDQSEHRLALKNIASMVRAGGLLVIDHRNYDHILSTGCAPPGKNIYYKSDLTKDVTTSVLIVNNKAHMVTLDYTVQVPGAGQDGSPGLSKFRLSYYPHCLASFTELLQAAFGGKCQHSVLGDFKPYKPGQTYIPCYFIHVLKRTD
In short: as §1

[3] = biological target: Guanidinoacetate N-methyltransferase (Homo sapiens) (UniProt Q14353); details: purified enzyme, MTase-Glo SAH luminescence; measured here: GAMT inhibition; at 40 µM; stronger effect = lower value
In short: as §1

[4] = biological target: Histamine N-methyltransferase (Homo sapiens) (UniProt P50135); details: purified enzyme, MTase-Glo SAH luminescence; measured here: HNMT inhibition; at 40 µM; stronger effect = lower value
Sequence of Histamine N-methyltransferase (Homo sapiens) (P50135 whole entry, looked up): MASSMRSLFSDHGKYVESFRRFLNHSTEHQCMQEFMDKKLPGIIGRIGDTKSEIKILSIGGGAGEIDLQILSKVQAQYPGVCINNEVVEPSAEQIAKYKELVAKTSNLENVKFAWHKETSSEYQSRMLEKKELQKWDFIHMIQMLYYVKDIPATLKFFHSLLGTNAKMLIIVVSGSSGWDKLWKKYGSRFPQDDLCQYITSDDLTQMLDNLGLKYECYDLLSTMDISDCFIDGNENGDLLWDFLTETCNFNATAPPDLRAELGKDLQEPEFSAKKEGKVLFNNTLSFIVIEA
In short: as §1

[5] = biological target: Nicotinamide N-methyltransferase (Homo sapiens) (UniProt P40261); details: purified enzyme, MTase-Glo SAH luminescence; measured here: NNMT inhibition; at 40 µM; stronger effect = lower value
Sequence of Nicotinamide N-methyltransferase (Homo sapiens) (P40261 whole entry, looked up): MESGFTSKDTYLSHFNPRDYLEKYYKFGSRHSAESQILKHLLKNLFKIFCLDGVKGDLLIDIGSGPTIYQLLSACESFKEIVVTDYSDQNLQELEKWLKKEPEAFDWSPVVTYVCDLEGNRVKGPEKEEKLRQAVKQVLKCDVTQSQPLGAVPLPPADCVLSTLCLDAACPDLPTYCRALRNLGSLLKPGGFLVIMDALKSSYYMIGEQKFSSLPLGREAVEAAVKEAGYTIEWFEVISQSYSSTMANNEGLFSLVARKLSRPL
In short: as §1

[6] = biological target: Phenylethanolamine N-methyltransferase (Homo sapiens) (UniProt P11086); details: purified enzyme, MTase-Glo SAH luminescence; measured here: PNMT inhibition; at 40 µM; stronger effect = lower value
Sequence of Phenylethanolamine N-methyltransferase (Homo sapiens) (P11086 whole entry, looked up): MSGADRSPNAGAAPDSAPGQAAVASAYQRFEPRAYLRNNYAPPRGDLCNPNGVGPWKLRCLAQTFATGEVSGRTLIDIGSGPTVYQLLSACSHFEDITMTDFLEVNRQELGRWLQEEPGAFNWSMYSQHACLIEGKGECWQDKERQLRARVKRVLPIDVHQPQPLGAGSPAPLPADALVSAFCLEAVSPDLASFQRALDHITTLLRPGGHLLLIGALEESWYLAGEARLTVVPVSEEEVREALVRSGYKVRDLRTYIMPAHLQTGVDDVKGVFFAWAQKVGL
In short: as §1
% is set by controls: 0 for no effect and ±100 for the full control effect.

SMILES	activity change, negative = inhibition [1]	activity change, negative = inhibition [2] [%]	activity change, negative = inhibition [3] [%]	activity change, negative = inhibition [4] [%]	activity change, negative = inhibition [5] [%]	activity change, negative = inhibition [6] [%]	outcome [1]
CC1=C(C(=O)O)/C(=C/CO[C@@H]2O[C@H](COC(=O)/C=C/c3ccc(O)cc3)[C@@H](O)[C@H](O)[C@H]2O)C(O)C1 (stereo partly drawn)	-20.2% (inactive)	4.68	4.63	9.32	-5.67	0.561	
CC(C)Cn1c(=O)c2ccccc2n2c(CCC(=O)N3CCN(c4cccc(Cl)c4)CC3)nnc12	-9.54% (active)	-27.4	-4.12	-10.4	-53.7	-12.4	
CNC(=O)[C@@H]1CN(C(=O)c2ccc(OC)cc2C)C[C@H]1COC	-1.84% (inactive)	-2.55	-4.79	-1.32	-3.85	-0.512	
CCCN1C(=O)c2c(C(=O)NCCc3ccco3)ncn2CC1(C)C(=O)NCc1ccc(C)cc1 (stereo not drawn)	7.22% (inactive)	0.693	0.268	5.09	4.66	9	
COc1cc2c(cc1O)NC(=O)CC2c1cn[nH]c1-c1cc(C)ccc1C (stereo not drawn)	-43% (active)	-48.4	-38.7	-60.8	-38.3	-13.5	
N#CSc1cc(SC#N)c(N)nc1N	-62.1% (active)	-92.7	-77.3	-92.3	-58.6	-40.8	
Cc1cnc(-c2ccccc2)n1CCNC(=O)CCC1CCCC1	-2.65% (inactive)	-4.13	-6.61	-3.82	-12.7	-3.43	
CCOc1ccc(CNC(=O)c2ncn3c2C(=O)N(C2CC2)C(C)(C(=O)NCc2ccccc2Cl)C3)cc1 (stereo not drawn)	11.3% (inactive)	1.47	2.43	7.45	1.94	7.97	
COCCN1CC2(CCC1=O)CCN(C(=O)[C@@H]1C[C@@H](O)CN1)CC2	4.29% (inactive)	-0.827	-1.32	1.21	0.29	-19.8	
CC(C)CCNC(=O)c1ccc2c(=O)nc3c(-c4ccc(Cl)cc4)n[nH]n3c2c1	-1.51% (inactive)	-1.88	4.17	-4.65	0.687	-0.404	
C=C1C(=O)O[C@@H]2[C@H]1CC[C@H](C)[C@]1(CCC(=O)O1)C2(C)O (stereo partly drawn)	-16.8% (inactive)	0	7.54	11.3	-3.81	5.47	
O=c1c2ccccc2n2c(=O)n(Cc3ccccc3)nc2n1Cc1ccc(F)cc1	6.23% (inactive)	9.17	3.06	12.4	6.51	5.22	
Cc1ccc(C(=O)COC(=O)C(Cc2c[nH]c3ccccc23)NC(=O)c2ccc(Br)cc2)cc1 (stereo not drawn)	9.4% (inactive)	10.7	0	6.18	-1.05	1.41	
COCCCn1c(=O)[nH]c2cccnc21	-9.36% (inactive)	-5.17	-6.2	-1.12	-14.7	9.39	
CSc1cccc(CN(C)Cc2cc3n(n2)CCNC3)c1	-0.225% (inactive)	-1.46	-2.55	-2.05	-2.62	-8.63	
CN(C)[C@@H]1C(=O)C(C(N)=O)=C(O)[C@@]2(O)C(=O)C3=C(O)c4c(O)ccc(Cl)c4[C@@H](O)[C@H]3C[C@@H]12	-74.5% (active)	-24.2	6.87	3.22	-8.53	-5.78	
O=C(CCc1nnc2n(Cc3ccc(Cl)cc3)c(=O)c3ccccc3n12)N1CCN(Cc2ccccc2)CC1	-0.522% (inactive)	-14.1	0.869	-6.5	-18.2	-7.88	
CC1CCC(Nc2nc3c(-c4cccc(F)c4)nnn3c3ccccc23)CC1 (stereo not drawn)	-4.07% (inactive)	0.278	0	-0.849	-6.58	-5.44	
CCC(C)(C)NC(=O)c1cccc2c1CCN2C(=O)Nc1ccc(C)cc1	-3.57% (inactive)	-1.49	-2.95	1.94	-7.5	-2.44	
Cc1ccc(C)c(Cn2nc3n(C)c(=O)c4ccc(C(=O)NC5CCCCC5)cc4n3c2=O)c1	4.71% (inactive)	-4.89	0.055	2.18	5.92	6.36	
COc1c(C)c(OCC=C(C)C)cc2c1C(=O)NC2=O	2.98% (inactive)	1.17	8.39	6.71	-18	-15.7	
Cc1noc(C)c1S(=O)(=O)NCCC1CN(c2cnn(C)c(=O)c2)CCO1 (stereo not drawn)	4.53% (inactive)	-1.17	-2.35	0.773	-1.18	5.68	
Cc1ccc(NC(=O)Cn2nc3n(C(C)C)c(=O)c4ccc(C(=O)NC(C)C)cc4n3c2=O)c(Cl)c1	7.09% (inactive)	7.08	2.19	7.8	1.15	7.43	
CC1(C(=O)NC2CCCCC2)Cn2c(nc3ccccc32)C(=O)N1CCCc1ccccc1 (stereo not drawn)	-0.028% (inactive)	-0.457	2.95	-0.222	2.79	-1.29	
CCN1CCN(C(=O)Cn2nc(C)c3sc(-c4ccccc4)nc3c2=O)CC1	-3.83% (inactive)	-9.13	-4.75	-2.34	-11.6	-11	
CC(C)Cn1c(=O)c2ccccc2n2c(=O)n(Cc3ccccc3)nc12	2.82% (inactive)	-1.72	0	6.83	-9.64	0.863	

SMILES	activity change, negative = inhibition [1]	activity change, negative = inhibition [2] [%]	activity change, negative = inhibition [3] [%]	activity change, negative = inhibition [4] [%]	activity change, negative = inhibition [5] [%]	activity change, negative = inhibition [6] [%]	outcome [1]
CCOC(=O)c1cc(Nc2ccc(C(C)=O)cc2)c2cc(Cl)ccc2n1	-3.11% (inactive)	-4.22	6.82	0.863	6.54	-3.31	
C=CCn1c(=O)c2ccc(C(=O)NC(C)C)cc2n2c(=O)n(CC(=O)NCc3ccccc3)nc12	0.329% (inactive)	7.7	1.61	12.5	0.93	4.28	
CC1=C[C@@H](CNS(=O)(=O)c2cccc(C#N)c2)[C@H](C(C)C)C[C@H]1CC(=O)N(C)Cc1cccnc1	-5.31% (inactive)	-4.49	-3.45	-4.55	-23.9	-6.65	
COc1ccc(C2Cn3nnc(-c4noc(C5CCC5)n4)c3CO2)cc1 (stereo not drawn)	-14.4% (inactive)	-9.87	-9.12	-7.42	-17.1	-12.5	
COc1cc(O)c(C(=O)CCc2ccc(O)cc2)c(O[C@@H]2O[C@H](CO)[C@@H](O)[C@H](O)[C@H]2O)c1	-58.4% (active)	-3.53	-12.8	2.69	-20.7	-1.39	
O=C(O)C1=NOC2CN([S+](=O)([O-])c3cc(C(F)(F)F)cc(C(F)(F)F)c3)CC12 (stereo not drawn)	0.473% (inactive)	0.245	-0.074	1.51	-7.33	-0.67	
CC(C)CNc1ccnc(NCc2csc(-c3ccccc3)n2)n1	-4.4% (active)	-6.48	6.91	-83.3	-36.8	-16.1	
Cc1c(NS(=O)(=O)c2cccc3c2C(=O)c2ccccc2C3=O)c(=O)n(-c2ccccc2)n1C	-6.91% (inactive)	-20.9	3.01	-5.26	-8.5	-27	
CCC1CCCCN1C(=O)Cn1c(=O)oc2cc(S(=O)(=O)N3CCCC3)ccc21 (stereo not drawn)	1.3% (inactive)	-2.17	1.65	-2.01	0.211	-0.075	
Cn1ccc(Nc2cc3c(cn2)CN(CCc2ccccc2)CCN3)n1	-9.44% (active)	-10.2	-12.2	-92.8	-17.5	-56.1	
Cc1cc2c(cc3n2CC(C)(C(=O)NC2CCCCCC2)N(Cc2cccs2)C3=O)o1 (stereo not drawn)	-1.18% (inactive)	-9.3	4.66	-6.23	-21	-2.94	
Cc1ccc(COc2ccc3c(-c4ccccc4)cc(=O)oc3c2)cc1	1.55% (inactive)	-1.02	8.91	3.98	6.08	-3.92	
CCOc1ccccc1CN1CCC(Cc2nc(-c3cccnc3)n[nH]2)C1 (stereo not drawn)	-5.67% (active)	-4.21	-1.54	-56.9	-49.4	-12.9	
CC1(C)CC[C@]2(C(=O)O[C@@H]3O[C@H](CO)[C@@H](O)[C@H](O)[C@H]3O)CC[C@]3(C)C(=CCC4[C@@]5(C)CC[C@H](O[C@@H]6O[C@H](C(=O)O)[C@@H](O)[C@H](O)[C@H]6OC6OC(CO)C(O)C(O)C6O)C(C)(C)C5CC[C@]43C)[C@@H]2C1 (stereo partly drawn)	-21.1% (inactive)	2.46	8.94	8.45	-9.17	7.25	
C[C@]12CCC[C@](C)(C(=O)O)C1[C@@H](O)[C@@H](O)C13CC(CCC12)C(CO)(O[C@@H]1O[C@H](CO)[C@@H](O)[C@H](O)[C@H]1O)C3 (stereo partly drawn)	-23% (inactive)	0	1.76	7.4	-7.28	3.45	
CCc1ccc(NS(=O)(=O)c2cc3c(cc2C)n(C)c(=O)n3C)cc1	6.7% (inactive)	2.79	0	1.74	-13.9	-1.81	
COc1cccc(S(=O)(=O)N2CCC([C@H]3[C@@H](OC)C(=O)N3C(C)C)CC2)c1	-16.7% (inactive)	-11	-0.234	-8.83	-11.7	-7.58	
Cc1ccc(N2C(=O)c3cc(-c4ccco4)nn3CC2(C)C(=O)NC2CCCCC2)cc1Cl (stereo not drawn)	-4.47% (inactive)	-10.8	2.7	-6.61	-7.94	-7.34	
C=C1C(=O)O[C@@H]2C[C@@]3(C)CCCC(=C)[C@]3(O)C[C@H]12	6.75% (inactive)	1.89	5.34	6.01	-3.59	7.18	
COCCOc1cc(=O)n2c(c1C(=O)NCc1ccccc1)CCOCC2	-1.21% (inactive)	1.04	-0.934	1.39	-1.22	1.39	
CN1CCCC1Cc1c[nH]c2ccc(CCS(=O)(=O)c3ccccc3)cc12 (stereo not drawn)		-2.16		-89.9			active
Cc1ccc(N2C(=O)c3cc4sccc4n3CC2(C)C(=O)NC2CCCCC2C)cc1 (stereo not drawn)	-3.6% (inactive)	-2.03	1.51	-1.92	-1.16	-6.83	
CCCS(=O)(=O)N1CCCC(OCc2noc(C3CCOCC3)n2)C1 (stereo not drawn)	-3.2% (inactive)	-4.75	-6.9	-3.01	-9.35	-7.82	
CCOC(=O)c1cc2n(n1)CC(C)(C(=O)NCc1ccccc1)N(CCCc1ccccc1)C2=O (stereo not drawn)	-0.428% (inactive)	1.98	0	4.53	-4.41	0.451	
Cc1cnc(C2CCC2)n1C1CCN(C(=O)CCC2CCCC2)CC1	-0.614% (active)	-2.95	3.19	-52.2	-10.2	12.5	
